The supplement of paper PMC13380429

Test system: Vero E6 infected with SARS-CoV-2
Test: inhibition of SARS-CoV-2 cytopathic effect; higher = more antiviral protection, active = above 15
Settings: 48 h

Structure (SMILES) | inhibition of SARS-CoV-2 cytopathic effect (1 nM) | inhibition of SARS-CoV-2 cytopathic effect (8.33 nM) | inhibition of SARS-CoV-2 cytopathic effect (100 nM) | inhibition of SARS-CoV-2 cytopathic effect (833.33 nM) | inhibition of SARS-CoV-2 cytopathic effect (10000 nM)
COc1ccccc1OCC(O)CN1CCN(CC(=O)Nc2c(C)cccc2C)CC1 (stereo not given) [ranolazine] | 0.1% (inactive) | -0.38% (inactive) | -2.33% (inactive) | 0.17% (inactive) | -0.73% (inactive)
CC(=O)c1cc([N+](=O)[O-])c(Sc2ccc(F)cc2F)s1 | -0.55% (inactive) | 1.74% (inactive) | 0.23% (inactive) | -0.14% (inactive) | 19.6% (active)
CC(C)C[C@H](NC(=O)[C@H](CCc1ccccc1)NC(=O)CN1CCOCC1)C(=O)N[C@@H](Cc1ccccc1)C(=O)N[C@@H](CC(C)C)C(=O)[C@@]1(C)CO1 [carfilzomib] | -1.68% (inactive) | -2.43% (inactive) | 11.4% (inactive) | 34.9% (active) | 10.2% (inactive)
C[N+]1(C)[C@@H]2CC[C@H]1C[C@@H](OC(=O)C(O)c1ccccc1)C2 (stereo not given in full) [homatropine-methylbromide] | 0.79% (inactive) | 1.12% (inactive) | 0.14% (inactive) | 0.62% (inactive) | 0.96% (inactive)
O=C1S/C(=C\c2ccc(OCc3cccc(B(O)O)c3)cc2)C(=O)N1Cc1ccc(F)cc1 | -1.35% (inactive) | 1.46% (inactive) | 0.45% (inactive) | 3.95% (inactive) | -1.14% (inactive)
CCN(CC)Cc1cc(Nc2ccnc3cc(Cl)ccc23)ccc1O [amodiaquine] | 3.02% (inactive) | 3.97% (inactive) | 0.97% (inactive) | -1.05% (inactive) | 44.7% (active)
CS(=O)(=O)c1ccc(C2=C(c3ccccc3)C(=O)OC2)cc1 [rofecoxib] | 1.64% (inactive) | -0.86% (inactive) | -0.87% (inactive) | 0.62% (inactive) | 1.14% (inactive)
CC1(C)CC(Oc2ccc(-c3ccc(-c4cn[nH]c4)cc3O)nn2)CC(C)(C)N1 | 1.13% (inactive) | 0.25% (inactive) | 2.2% (inactive) | -9.03% (inactive) | -14.9% (inactive)
COc1ncc(-c2ccc3nccc(-c4ccnnc4)c3c2)cc1NS(=O)(=O)c1ccc(F)cc1F | -1.37% (inactive) | -0.94% (inactive) | -8.41% (inactive) | -8.47% (inactive) | 3.03% (inactive)
O=c1cc(N2CCNCC2)oc2c(-c3ccccc3)cccc12 | 0.61% (inactive) | -3.07% (inactive) | -0.37% (inactive) | 0.12% (inactive) | 1.5% (inactive)
O=C(O)[C@]1(Cc2cccc(Nc3nccs3)n2)CC[C@@H](Oc2cccc(Cl)c2F)CC1 | 0.11% (inactive) | -0.24% (inactive) | -0.82% (inactive) | -6.57% (inactive) | -5.28% (inactive)
Cc1cc(C)c2c(c1)[C@@H](N(Cc1cc(C(F)(F)F)cc(C(F)(F)F)c1)c1nnn(C)n1)CCCN2C[C@H]1CC[C@H](C(=O)O)CC1 [evacetrapib] | 2.13% (inactive) | -0.17% (inactive) | -3.28% (inactive) | -0.14% (inactive) | 3.85% (inactive)
CO[C@H]1/C=C/O[C@@]2(C)Oc3c(C)c(O)c4c(O)c(c5c(nc6cc(C)ccn65)c4c3C2=O)NC(=O)/C(C)=C\C=C\[C@H](C)[C@H](O)[C@@H](C)[C@@H](O)[C@@H](C)[C@H](OC(C)=O)[C@@H]1C [rifaximin] | 0.71% (inactive) | -2.16% (inactive) | -0.03% (inactive) | -3.72% (inactive) | -3.3% (inactive)
Oc1ccc2c(c1)CC[C@H](c1ccccc1)[C@@H]2c1ccc(OCCN2CCCC2)cc1 [lasofoxifene] | -1.63% (inactive) | 4.35% (inactive) | 0.8% (inactive) | -0.28% (inactive) | 49.6% (active)
NCCNc1ccc(NCCN)c2c1C(=O)c1ccncc1C2=O [pixantrone] | -1.68% (inactive) | 0.16% (inactive) | -1.63% (inactive) | 1.22% (inactive) | 1.13% (inactive)
CC(C)(C)NCC(O)COc1cccc2c1CCC(=O)N2 (stereo not given) [carteolol] | 2.16% (inactive) | 1.11% (inactive) | 0.54% (inactive) | 2.62% (inactive) | -0.66% (inactive)
O=C(O)CCc1nc(-c2ccccc2)c(-c2ccccc2)o1 [oxaprozin] | -1.4% (inactive) | -2.65% (inactive) | -0.38% (inactive) | -0.99% (inactive) | 0.84% (inactive)

Structure (SMILES) | inhibition of SARS-CoV-2 cytopathic effect (1 nM) | inhibition of SARS-CoV-2 cytopathic effect (8.33 nM) | inhibition of SARS-CoV-2 cytopathic effect (100 nM) | inhibition of SARS-CoV-2 cytopathic effect (833.33 nM) | inhibition of SARS-CoV-2 cytopathic effect (10000 nM)
CCOC(=O)Nc1cc(-c2ccc(C)c(NS(C)(=O)=O)c2)nn2c(C)nnc12 [bromosporine] | -4.03% (inactive) | -0.62% (inactive) | -0.65% (inactive) | -0.48% (inactive) | -19.3% (inactive)
CCCCCCCC/C=C\CCCCCCCC(=O)NCc1ccc(O)c(OC)c1 [olvanil] | 1.88% (inactive) | -0.08% (inactive) | 4.43% (inactive) | 1.07% (inactive) | 2.19% (inactive)
CCN(CC)CCCCN1c2ccccc2Oc2ccc(Cl)cc21 | 0.59% (inactive) | -2.15% (inactive) | -2.29% (inactive) | -3.45% (inactive) | 40.9% (active)
COc1ccc2[nH]c([S+]([O-])Cc3ncc(C)c(OC)c3C)nc2c1 (stereo not given) [omeprazole-magnesium] | 3.38% (inactive) | 2.29% (inactive) | 3.04% (inactive) | 6.47% (inactive) | 6.97% (inactive)
Clc1ccc2c(c1)CCc1cccnc1C2=C1CCNCC1 [desloratadine] | 5.47% (inactive) | 2% (inactive) | 3.51% (inactive) | -0.44% (inactive) | -5.42% (inactive)
O=[N+]([O-])c1ncc[nH]1 [azomycin-(2-nitroimidazole)] | 1.8% (inactive) | 1.77% (inactive) | 0.86% (inactive) | 2.21% (inactive) | -0.1% (inactive)
c1ccc(CN2CCC3(CCc4ccccc43)CC2)cc1 | -1.07% (inactive) | -1.48% (inactive) | 0.06% (inactive) | 1.63% (inactive) | 0.48% (inactive)
CN1CC(=O)N=C1NC(=O)Nc1cccc(Cl)c1 [fenobam] | 0.79% (inactive) | 2.12% (inactive) | 0.63% (inactive) | 1.08% (inactive) | -0.64% (inactive)
C[N+]1(C)CCC(OC(=O)C(c2ccccc2)c2ccccc2)CC1 | -1.59% (inactive) | 2.05% (inactive) | 1.2% (inactive) | 1.67% (inactive) | 1.67% (inactive)
OC(c1ccc(-c2ccc(CN3CCN(Cc4ccncc4)CC3)cc2)c(F)c1)(C(F)(F)F)C(F)(F)F | -1.89% (inactive) | 0.74% (inactive) | -2.07% (inactive) | -1.4% (inactive) | -1.46% (inactive)
O=c1cc(N2CCOCC2)oc2c(-c3ccccc3)cccc12 | -0.31% (inactive) | 1.39% (inactive) | 0.59% (inactive) | -1.92% (inactive) | -5.7% (inactive)
Cc1cc(OCc2nc(-c3ccccc3Cl)cs2)ccc1OCC(=O)O [GPR120-modulator-1] | -0.13% (inactive) | 2.43% (inactive) | -1.19% (inactive) | -1.62% (inactive) | -2.32% (inactive)
CCC1=C[C@@H]2CN(C1)Cc1c([nH]c3ccccc13)[C@@](C(=O)OC)(c1cc3c(cc1OC)N(C)[C@H]1[C@@](O)(C(=O)OC)[C@H](OC(C)=O)[C@]4(CC)C=CCN5CC[C@]31[C@@H]54)C2 [vinorelbine] | -1.63% (inactive) | -1.57% (inactive) | -1.35% (inactive) | -2.48% (inactive) | -3.81% (inactive)
COc1cc2ncnc(Nc3cccc(Br)c3)c2cc1OC | -2.89% (inactive) | -3.44% (inactive) | -2.56% (inactive) | -11.5% (inactive) | 36.3% (active)
COc1ccc2c(c1)c(CC(=O)O)c(C)n2C(=O)c1ccc(Cl)cc1 [indomethacin] | -1.21% (inactive) | 0.75% (inactive) | -0.25% (inactive) | 0.83% (inactive) | 0.17% (inactive)
CC(=O)[C@H]1CC[C@H]2[C@@H]3CC[C@H]4C[C@H](O)CC[C@]4(C)[C@H]3CC[C@]12C [allopregnanolone] | 0.625% (inactive) | 0.465% (inactive) | -0.195% (inactive) | 0.8% (inactive) | -0.82% (inactive)
CC(C)(O)CC[C@@H](O)[C@](C)(O)[C@H]1CC[C@@]2(O)C3=CC(=O)[C@@H]4C[C@@H](O)[C@@H](O)C[C@]4(C)[C@H]3CC[C@]12C [20-hydroxyecdysone] | -3.9% (inactive) | -2.28% (inactive) | -3.43% (inactive) | 0.03% (inactive) | 1.01% (inactive)
